From PubChem BioAssay (NCATS)
Records with an inconclusive call do not appear. Activity calls are given as the source filed them. Calls follow the shape of the dose curve; as a rule, active = well fitted curve in the direction sought with a large enough effect; inconclusive = small, poorly fitted or top-dose-only effect, or another doubt; inactive = no such curve, though single readings can be large; an effect the other way counts as inactive or inconclusive.

Biological target: Tyrosine-protein kinase Yes (Homo sapiens) (UniProt P07947)
Sequence (P07947 whole entry, looked up): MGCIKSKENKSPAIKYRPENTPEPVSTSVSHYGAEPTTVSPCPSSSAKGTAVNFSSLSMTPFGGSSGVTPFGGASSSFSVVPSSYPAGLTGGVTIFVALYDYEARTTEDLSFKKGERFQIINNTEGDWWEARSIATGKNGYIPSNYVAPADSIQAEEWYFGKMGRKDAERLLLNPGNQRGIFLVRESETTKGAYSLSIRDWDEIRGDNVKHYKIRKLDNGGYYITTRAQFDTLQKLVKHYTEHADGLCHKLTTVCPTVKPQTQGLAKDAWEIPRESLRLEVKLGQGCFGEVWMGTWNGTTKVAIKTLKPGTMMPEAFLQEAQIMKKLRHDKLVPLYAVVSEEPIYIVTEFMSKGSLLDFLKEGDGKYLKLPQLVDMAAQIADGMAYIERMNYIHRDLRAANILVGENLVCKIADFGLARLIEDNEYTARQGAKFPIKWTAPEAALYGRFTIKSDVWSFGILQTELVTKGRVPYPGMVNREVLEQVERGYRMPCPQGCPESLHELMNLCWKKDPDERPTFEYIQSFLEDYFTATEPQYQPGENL
Experiment: qHTS for small molecule inhibitors of Yes1 kinase: Primary Screen (AID 686947); also: nearly all actives have a fitted effect of over 60% in size; also: potency is read from the fitted curve at half-maximal effect;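 as to activity change, negative = inhibition: plate controls were DMSO with enzyme for no effect and no-enzyme DMSO wells for full effect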
Conditions: Yes1 kinase biochemical qHTS inhibition; series mostly up to 76.9 µM; activity change, negative = inhibition: at the top concentration
Summary of the method: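 In this qHTS format, inhibition is expressed relative to DMSO controls with enzyme (maximum) and without enzyme (minimum). The 60 min room-temperature reaction uses 0.1 mM ATP, with ADP detected by luminescence.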

SMILES | activity change, negative = inhibition | Potency
CCOC(=O)[C@@H](N)CCC(=O)N[C@@H](CSCc1ccccc1)C(=O)N[C@@H](C(=O)OCC)c1ccccc1 | -0.882% (inactive) | –
CCCCCCCCCCCCCC(=O)N[C@H](CO)[C@H](O)c1ccc([N+](=O)[O-])cc1 | -6.56% (inactive) | –
O=C(O)c1ccc(O)c2ncc(N3CCOCC3)cc12 | 4.34% (inactive) | –
COC(=O)Nc1ccc(-c2nc(N3CCOCC3)c3cnn(C4CCN(C(=O)OC)CC4)c3n2)cc1 | 8.25% (inactive) | –
CC(C)n1c(C=C[C@H](O)C[C@H](O)CC(=O)O)c(-c2ccc(F)cc2)c2ccccc21 | 9.06% (inactive) | –
OCCn1cc(-c2ccc3c(c2)CCC3=NO)c(-c2ccncc2)n1 | 173% (inactive) | –
CC(C)C[C@@H](C(=O)N[C@H](C(=O)OC1CCCC1)c1ccccc1)[C@H](O)C(=O)NO | -11.9% (inactive) | –
COc1ccc2c(c1)CC[C@H]1[C@@H]2CC[C@]2(C)[C@@H](NCCCCCCN3C(=O)C=CC3=O)CC[C@H]12 | -1.62% (inactive) | –
COc1nc(C)cnc1NS(=O)(=O)c1cccnc1-c1ccc(-c2nnco2)cc1 | -5.53% (inactive) | –
O=C1C(CCC(O)c2ccc(F)cc2)C(c2ccc(O)cc2)N1c1ccc(F)cc1 (configuration not stated) | 9.87% (inactive) | –
Cc1nn(Cc2ccccc2Cl)c(C)c1CN(C)CC(O)COc1ccc(Cl)cc1 (configuration not stated) | -7.3% (inactive) | –
O=C1Nc2ccc(I)cc2C1=Cc1cc(Br)c(O)c(Br)c1 | – | 5.82 µM (active)
Nc1ccc(-c2ccc3ncc4ccc(=O)n(-c5cccc(C(F)(F)F)c5)c4c3c2)cn1 | – | 27.4 µM (active)
CC(=O)Nc1cccc(-n2c(=O)n(C3CC3)c(=O)c3c(Nc4ccc(I)cc4F)n(C)c(=O)c(C)c32)c1 | -13.9% (inactive) | –
Cn1cc(-c2ccc3nnc(Sc4ccc5ncccc5c4)n3n2)cn1 | 23.2% (inactive) | –
NC(=O)c1ccc(N(C(N)=O)c2c(F)cccc2F)nc1-c1ccc(F)cc1F | -9.9% (inactive) | –
CCC=CC[C@H]1C(=O)CC[C@@H]1CC(=O)OC | -10.6% (inactive) | –
COc1cc2c(cc1OC)CC(=O)N(CCCN(C)C[C@H]1Cc3cc(OC)c(OC)cc31)CC2 | 8.88% (inactive) | –
Cc1ccc(C(=O)N(CCCN)[C@@H](c2nc3cc(Cl)ccc3c(=O)n2Cc2ccccc2)C(C)C)cc1 | -12.4% (inactive) | –
COc1cc2ncn(-c3cc(OCc4ccccc4S(C)(=O)=O)c(C#N)s3)c2cc1OC | – | 0.232 µM (active)
CC1=C[C@@H]2[C@@H]([C@@H](O)C[C@@]3(C)[C@H]2C[C@@H](C)[C@]3(O)C(=O)CO)[C@@]2(C)Cc3cnn(-c4ccccc4)c3C=C12 | -7.12% (inactive) | –
Cc1csc(-c2nnc(Nc3ccc(Oc4ncccc4-c4ccnc(N)n4)cc3)c3ccccc23)c1 | 61.1% (inactive) | –
CNC(=O)c1cc(Oc2ccc(NC(=O)Nc3ccc(Cl)c(C(F)(F)F)c3)c(F)c2)ccn1 | – | 4.87 µM (active)
CCc1cc(-c2n[nH]c(C)c2-c2ccc3c(c2)OCCO3)c(O)cc1O | – | 4.34 µM (active)
CN(C)CCCNC(=O)c1ccc(-c2cc(O)c3ncccc3c2)cc1 | – | 38.7 µM (active)
O=C(Nc1cccc(Cl)c1)Nc1ncc(CCNc2ncnc3ccsc23)s1 | -13.3% (inactive) | –

Test system: not listed separately
Experiment: qHTS for small molecule inhibitors of Yes1 kinase: Counter Assay (AID 686950);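 also: no kinase present so only ADP-Glo detection of a fixed ADP amount is tested; luminescence from ADP-Glo reporting ADP in a fixed ATP and ADP mixture; 0% = DMSO wells with ATP plus ADP and -100% = ATP-only wells without ADP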
Conditions: series mostly up to 76.9 µM; activity change, negative = inhibition: at the top concentration
Summary of the method: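 ADP-Glo luminescence read after a 60 min room-temperature incubation of compound with an ATP/ADP mix (0.08 mM/0.02 mM) and no kinase, following a 20 min compound preincubation. Signal scaled between ATP+ADP (max) and 0.1 mM ATP-only (min) wells; Tris pH 7.5, Mg2+, DTT.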

SMILES | activity change, negative = inhibition
CCOC(=O)[C@@H](N)CCC(=O)N[C@@H](CSCc1ccccc1)C(=O)N[C@@H](C(=O)OCC)c1ccccc1 | 3.12% (inactive)
CCCCCCCCCCCCCC(=O)N[C@H](CO)[C@H](O)c1ccc([N+](=O)[O-])cc1 | 3.99% (inactive)
O=C(O)c1ccc(O)c2ncc(N3CCOCC3)cc12 | 0.846% (inactive)
COC(=O)Nc1ccc(-c2nc(N3CCOCC3)c3cnn(C4CCN(C(=O)OC)CC4)c3n2)cc1 | 4.86% (inactive)
CC(C)n1c(C=C[C@H](O)C[C@H](O)CC(=O)O)c(-c2ccc(F)cc2)c2ccccc21 | 4.21% (inactive)
OCCn1cc(-c2ccc3c(c2)CCC3=NO)c(-c2ccncc2)n1 | 40.5% (inactive)
CC(C)C[C@@H](C(=O)N[C@H](C(=O)OC1CCCC1)c1ccccc1)[C@H](O)C(=O)NO | -1.27% (inactive)
COc1ccc2c(c1)CC[C@H]1[C@@H]2CC[C@]2(C)[C@@H](NCCCCCCN3C(=O)C=CC3=O)CC[C@H]12 | 2% (inactive)
COc1nc(C)cnc1NS(=O)(=O)c1cccnc1-c1ccc(-c2nnco2)cc1 | 0.808% (inactive)
O=C1C(CCC(O)c2ccc(F)cc2)C(c2ccc(O)cc2)N1c1ccc(F)cc1 (configuration not stated) | 7.38% (inactive)
Cc1nn(Cc2ccccc2Cl)c(C)c1CN(C)CC(O)COc1ccc(Cl)cc1 (configuration not stated) | 2.43% (inactive)
O=C1Nc2ccc(I)cc2C1=Cc1cc(Br)c(O)c(Br)c1 | 13.2% (inactive)
Nc1ccc(-c2ccc3ncc4ccc(=O)n(-c5cccc(C(F)(F)F)c5)c4c3c2)cn1 | 3.47% (inactive)
CC(=O)Nc1cccc(-n2c(=O)n(C3CC3)c(=O)c3c(Nc4ccc(I)cc4F)n(C)c(=O)c(C)c32)c1 | 0.201% (inactive)
Cn1cc(-c2ccc3nnc(Sc4ccc5ncccc5c4)n3n2)cn1 | -13.3% (inactive)
NC(=O)c1ccc(N(C(N)=O)c2c(F)cccc2F)nc1-c1ccc(F)cc1F | -8.92% (inactive)
CCC=CC[C@H]1C(=O)CC[C@@H]1CC(=O)OC | -2.41% (inactive)
COc1cc2c(cc1OC)CC(=O)N(CCCN(C)C[C@H]1Cc3cc(OC)c(OC)cc31)CC2 | 3.03% (inactive)
Cc1ccc(C(=O)N(CCCN)[C@@H](c2nc3cc(Cl)ccc3c(=O)n2Cc2ccccc2)C(C)C)cc1 | -7.16% (inactive)
COc1cc2ncn(-c3cc(OCc4ccccc4S(C)(=O)=O)c(C#N)s3)c2cc1OC | 3.52% (inactive)
CC1=C[C@@H]2[C@@H]([C@@H](O)C[C@@]3(C)[C@H]2C[C@@H](C)[C@]3(O)C(=O)CO)[C@@]2(C)Cc3cnn(-c4ccccc4)c3C=C12 | -1.86% (inactive)
Cc1csc(-c2nnc(Nc3ccc(Oc4ncccc4-c4ccnc(N)n4)cc3)c3ccccc23)c1 | 0.934% (inactive)
CNC(=O)c1cc(Oc2ccc(NC(=O)Nc3ccc(Cl)c(C(F)(F)F)c3)c(F)c2)ccn1 | -0.281% (inactive)
CCc1cc(-c2n[nH]c(C)c2-c2ccc3c(c2)OCCO3)c(O)cc1O | 4.42% (inactive)
CN(C)CCCNC(=O)c1ccc(-c2cc(O)c3ncccc3c2)cc1 | 0% (inactive)
O=C(Nc1cccc(Cl)c1)Nc1ncc(CCNc2ncnc3ccsc23)s1 | 2.06% (inactive)
